Bioassay records deposited in PubChem BioAssay by National Center for Advancing Translational Sciences (NCATS).
HCV inhibitor: blocks hepatitis C virus; actives 3.4% (n = 340,000); Potency, µM (series often up to 41.8 µM), without a hit: top-dose activity change, negative = inhibition, actives largely listed as inhibitors; Huh7.5.1 HCVcc-Cre infection, luciferase reporter, 44 h; active = well fitted inhibition curve with a large enough effect; inconclusive = small, poorly fitted or top-dose-only effect, or another doubt; inactive = no such curve, though single readings can be large or run the other way; also: potency is read from the fitted curve at half-maximal effect
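Seed cells (1,000/well) for 4 h; treat with compound and infect with HCVcc-Cre, moi about 0.5. Incubate 44 h, then detect luciferase activity.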
VACV Venus inh: vaccinia inhibition (Venus reporter); AID 720580; Vaccinia virus Venus reporter expression, fluorescence; Potency, µM (highest dose often 36.5 µM), for inactives: at the top dose activity change, negative = inhibition, hits mostly inhibitors; actives 0.46% (n = 330,000); calls by dose curve; tested in A549 cells; also: potency is read from the fitted curve at half-maximal effect; nearly all actives have a fitted effect of over 30% in size
HCMV antiviral: human cytomegalovirus inhibition. actives 4.5% (n = 410,000). AID 1259415. activity change, negative = inhibition, % at 57.5 µM. HFF cells, HCMV-luciferase reporter, 72 h; active compounds read low; in the data active = activity change below about -60%; inconclusive = no clear call, values can overlap the other calls; inactive = above about -39%
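Steps: HFFs plated, 16 h 37C; compounds added; HCMV-luciferase added to MOI 1 PFU/cell; 72 h 37C; OneGlo reagent, 5 min room temperature; luminescence read, normalized to controls.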
Marburg entry inh: Marburg virus entry inhibition; actives 1.8% (n = 300,000); AID 540276; Potency, µM (series often up to 37.8 µM), for inactives: top-dose activity change, negative = inhibition, usual class: inhibitors; Marburg virus pseudotyped entry inhibition, cell reporter; calls by dose curve; tested in HEK293 cells; also: potency is read from the fitted curve at half-maximal effect
LASV entry inh: inhibitors of Lassa virus binding or cell entry. Lassa virus pseudotype entry inhibition, cell reporter. Potency, µM (series often up to 37.9 µM), for the others: at the highest dose activity change, negative = inhibition, hits mostly inhibitors. actives 1.2% (n = 300,000). AID 540256; calls by dose curve; tested in HEK293 cells; also: potency is read from the fitted curve at half-maximal effect; nearly all actives have a fitted effect of over 50% in size
VACV mCherry inh: inhibitors of vaccinia virus infection (mCherry reporter signal) | Vaccinia virus mCherry reporter infection, fluorescence | Potency, µM (highest dose often 36.5 µM), for inactives: at the highest dose activity change, negative = inhibition, hits mostly inhibitors | actives 0.63% (n = 310,000) | AID 720579; calls by dose curve; tested in A549 cells; also: potency is read from the fitted curve at half-maximal effect; nearly all actives have a fitted effect of over 35% in size
Starred values were filed as active, the others as inactive; [ ] = another dose, or the depositor's remark. This is a sample that favours compounds with a hit; in the whole collection about 7.8% have one here. % is scaled to controls: 0 for no effect and ±100 for the full control effect.

For COc1ccc(NC(=O)c2cc(CC(C)C)nc3ccccc23)cc1 the results were HCV inhibitor inconclusive and HCMV antiviral -77*.
`CC(C)c1cnc2c(c1SCC(=O)Nc1cccc([N+](=O)[O-])c1)c(=O)n(C)c(=O)n2C` gave VACV Venus inh -20%, HCMV antiviral 21, LASV entry inh -22%[46.1 µM] and VACV mCherry inh -18%.
CS(=O)(=O)Nc1cccc(NC(=O)C2Cc3c(-c4cccc(F)c4)ccnc3O2)c1 (stereo not drawn) was read as VACV Venus inh 10µM*, HCMV antiviral -78* and VACV mCherry inh 8.9µM*.
Screening C=C(C)CNC(=S)N/N=C/c1ccco1 returned HCV inhibitor 5%, VACV Venus inh 12%, HCMV antiviral -61*, Marburg entry inh inconclusive, LASV entry inh 2%[46.1 µM] and VACV mCherry inh inconclusive.
Screening CCN1CCN(Cc2c(O)ccc3oc(C)c(C(=O)Nc4cccc(C(F)(F)F)c4)c23)CC1 returned VACV Venus inh -11%, HCMV antiviral -31, Marburg entry inh inconclusive, LASV entry inh inconclusive and VACV mCherry inh -15%.
`COc1ccc(Cn2nnnc2C(c2ccc(F)cc2)N2CCN(C3CCCC3)CC2)cc1` (stereo not drawn) gave HCV inhibitor inconclusive, VACV Venus inh inconclusive, HCMV antiviral 38, Marburg entry inh 10µM* and LASV entry inh inconclusive.
CCNC(=S)NNC(=O)c1cc(-c2ccc(OC)cc2)nc2ccccc12 was read as HCV inhibitor 14%, VACV Venus inh -18%, HCMV antiviral 134, Marburg entry inh 0.65µM*, LASV entry inh 3.3µM* and VACV mCherry inh -16%.
`CCCCOC(=O)/C=C/c1ccc(OC(=O)OC)c(OC(=O)OC)c1` gave HCV inhibitor inconclusive, VACV Venus inh -19%, HCMV antiviral -18, Marburg entry inh 11µM*, LASV entry inh inconclusive and VACV mCherry inh -24%.
`CCCN1CCN(C(=S)Nc2ccccc2C(F)(F)F)CC1` gave HCV inhibitor inconclusive, VACV Venus inh inconclusive, HCMV antiviral -83*, Marburg entry inh inconclusive, LASV entry inh -19% and VACV mCherry inh -29%.
`CCOc1ccc(CCNC(=O)c2cccc(N3CCCC3=O)c2)cc1OCC` gave HCV inhibitor -14%, VACV Venus inh -13%, HCMV antiviral -79*, Marburg entry inh -13%, LASV entry inh -10% and VACV mCherry inh -17%.
Screening O=C(c1nc(-c2ccc(Cl)cc2)n2c1CCCCC2)N1CCN(c2ccccc2F)CC1 returned VACV Venus inh -14%, HCMV antiviral 10, LASV entry inh -12%[46.1 µM] and VACV mCherry inh -13%.
For C=CCNc1nc(N2CCCC2)nc2ccccc12 the results were HCV inhibitor 16µM*, VACV Venus inh -13%, HCMV antiviral -37, Marburg entry inh inconclusive and LASV entry inh -6%.
Screening CCc1nnc(SCc2cccc(Cl)c2)c2cc3sccc3n12 returned VACV Venus inh -10%, HCMV antiviral 23, Marburg entry inh inconclusive and VACV mCherry inh -9%.
`Cc1csc(C(C)N(C)C(=O)c2cc(NC(=O)C3CCC3)c3c(c2)nc(-c2ccncc2)n3C)n1` (stereo not drawn) gave VACV Venus inh -11% and VACV mCherry inh inactive.
`Cc1cc(C)cc(NC(=O)NCc2c(-n3cccc3)sc3c2CCCC3)c1` gave VACV Venus inh -1%, HCMV antiviral 4, Marburg entry inh inconclusive, LASV entry inh -11%[46.1 µM] and VACV mCherry inh -11%.
Screening Cc1ccc2nc(-c3cccc(N)c3)[nH]c2c1 returned HCV inhibitor -2%, VACV Venus inh -16%, HCMV antiviral 66, Marburg entry inh inconclusive, LASV entry inh inconclusive and VACV mCherry inh -21%.
`Cc1nc(SCC(=O)c2c[nH]c3ccccc23)n[nH]1` gave HCV inhibitor 0%, VACV Venus inh -14%, HCMV antiviral -69*, Marburg entry inh 26%[46.1 µM], LASV entry inh inconclusive and VACV mCherry inh -15%.
`CCn1cc(CNC(=O)c2ccc3nc(Cc4ccccc4F)oc3c2)cn1` gave HCV inhibitor 11µM*, VACV Venus inh -14%, HCMV antiviral -3, Marburg entry inh -5%[46.1 µM], LASV entry inh 7%[46.1 µM] and VACV mCherry inh -14%.
c1ccc(-c2ccc3c(c2)c2c4n3CCN=C4CCC2)cc1 was read as HCV inhibitor inconclusive, HCMV antiviral -15, Marburg entry inh 26µM* and LASV entry inh -5%.
`CC(=Cc1ccccc1)C=C1SC(=S)N(CCCC(=O)Nc2ccc(C(=O)O)cc2)C1=O` gave VACV Venus inh -2%, HCMV antiviral -22 and VACV mCherry inh inactive.
`CCC1CCCCN1CCCNC(=O)C1CCN(Cc2nc(-c3ccc(Cl)cc3)oc2C)CC1` (stereo not drawn) gave HCV inhibitor 1.4µM*.
`COc1ccc(CCC(=O)N2CCN(c3ccc([N+](=O)[O-])cc3)CC2)cc1OC` gave HCV inhibitor 32µM*, VACV Venus inh -18%, HCMV antiviral -68*, Marburg entry inh inconclusive, LASV entry inh 2%[46.1 µM] and VACV mCherry inh -9%.
`COc1ccc(/C=C2\N=C(SC)N(c3ccccc3OC)C2=O)cc1` gave HCV inhibitor inconclusive and HCMV antiviral -96*.
Screening COc1ccc(/C=N/NC(=O)c2ccc(Br)cc2)cc1Cn1cc(Cl)cn1 returned HCV inhibitor -9%, VACV Venus inh 0%, HCMV antiviral -9, Marburg entry inh inconclusive, LASV entry inh -7% and VACV mCherry inh -13%.
`CC(=O)N1c2ccc(S(=O)(=O)N3CCC(C(=O)Nc4cccc(Cl)c4C)CC3)cc2CC1C` (stereo not drawn) gave VACV Venus inh -16%, HCMV antiviral -29, LASV entry inh -7%[46.1 µM] and VACV mCherry inh -7%.
For CCC(C)NC(=O)c1c(C)oc2nc(C)nc(N3CCOCC3)c12 (stereo not drawn) the results were VACV Venus inh -9%, HCMV antiviral 6, LASV entry inh 11%[46.1 µM] and VACV mCherry inh -9%.
Screening NC(=S)N/N=C/c1ccccc1OC(=O)c1cc2ccccc2oc1=O returned HCV inhibitor -9% and HCMV antiviral active.
CCc1ccc(C(=O)CN2C(=O)NC3(CCCCCC3)C2=O)cc1 was read as HCV inhibitor 11µM*, VACV Venus inh -7%, HCMV antiviral 9, Marburg entry inh inconclusive, LASV entry inh 0% and VACV mCherry inh -29%.
For N#CCOc1nc(N2CCCCC2)nc(N2CCCCC2)n1 the results were HCV inhibitor 14µM* and HCMV antiviral -37.
Cc1nnc(N2CCCC(C(=O)NCc3ccccc3F)C2)c2nn(-c3ccccc3)c(C)c12 (stereo not drawn) was read as HCV inhibitor -16% and HCMV antiviral -20.
